Assay results published in PubChem BioAssay AID623868 (Vanderbilt High Throughput Screening Facility, 2012).
In all, about 2,100 compounds went through this assay and about 760 (36%) were called active. Not all results are given here. A number with no mark means an inactive call.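 The calls were made as follows: active = thallium-flux fluorescence traces judged by eye to show enhanced or reduced glutamate response, manual score 1 or -1, so both directions (some results past the limit were not filed as active); inactive = the rest, including fluorescent or raised-baseline compounds.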

Test: thallium influx changes without GIRK channels – cell-based, HEK-293 rmGlu8, no GIRK, thallium flux, counter-screen for GIRK activator project, confirmation (AID 623868);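 also: extra codes mark interference with 3 for fluorescent and 4 for baseline rise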
Conditions: thallium flux fluorescence, at 10 µM, actives lie on both sides, codes: 1 enhancer, -1 blocker, 0 none, thallium stimulus containing EC20 glutamate

Row | Compound | manual score
1 | CC(Nc1nc(N2CCCCC2)nc2ccccc12)c1ccccc1 (stereo not drawn) | 0
2 | CC(C)CC(NS(=O)(=O)c1ccc2c(c1)oc(=O)n2C)C(=O)NC1CCCc2ccccc21 (stereo not drawn) | 0
3 | CCOP(=O)(c1ccccc1)c1nc(-c2ccccc2C)oc1N1CCCCC1 (stereo not drawn) | 0
4 | Cc1ccc(-c2cc(-c3n[nH]c(=S)o3)c3ccccc3n2)cc1 | 1 (active)
5 | CCCC1=C(C(=O)OCC)C(c2ccc(F)cc2)n2ncnc2N1 (stereo not drawn) | -0.5
6 | CCCc1ccc(OCC(=O)NNC(=S)NC(=O)c2ccco2)cc1 | 1 (active)
7 | COc1ccc(Nc2nc(N)nc(CSc3nnc(C)s3)n2)cc1 | 0
8 | CCn1c(SCC(=O)NC(=O)NCc2ccco2)nc2sc(C)c(C)c2c1=O | 1 (active)
9 | CC(C)(C)c1ccc(C(=O)NC(=S)Nn2cnnc2)cc1 | 0
10 | CCOC(=O)c1ccccc1NC(=O)CSc1nnc(Cc2cccn2C)n1-c1ccc(F)cc1 | 0
11 | Cc1sc2ncnc(SCc3ccco3)c2c1C | 0
12 | CN(C)CCNc1nc2c(c(=O)[nH]c(=O)n2C)n1CCCc1ccccc1 | 0
13 | Cc1ccc(NC(=S)N/N=C/c2c(Cl)cccc2Cl)c(C)c1 | 1 (active)
14 | CCN(CC)C(=S)NC(=O)c1ccc(Cl)cc1Cl | 1 (active)
15 | C=C(C)CNC(=S)Nc1cccc2cnccc12 | 0
16 | O=C(/C=C/c1cccs1)NC(=S)NNC(=O)Cc1cccs1 | 1 (active)
17 | CSCSC1=C(C#N)C(c2ccccc2Cl)C(C(C)=O)=C(C)N1 (stereo not drawn) | -1 (active)
18 | CC(C)c1nc(=S)c2ccccc2[nH]1 | 1 (active)
19 | CCN(C(=O)COc1cc(=O)n(CC)c2ccccc12)c1cc(Cl)ccc1OC | 0
20 | Cn1cccc1CNC1CCCC1 | 0
21 | CC(C)(C)C(=O)/C=c1\[nH]c(=O)/c(=C\c2ccc(F)cc2)s1 | 0.5
22 | CCn1c(SCc2nc(-c3ccccc3)no2)nc2ccccc21 | 0
23 | COC(=O)c1cc(=O)n(CCc2ccc(OC)cc2)c(=Nc2ccc(F)c(Cl)c2)s1 | 0
24 | COc1ccc(NC(=O)COC(=O)CC23CC4CC(CC(C4)C2)C3)c([N+](=O)[O-])c1 | 0
25 | CCOC(=O)c1c(NC(=S)NC)sc2c1CC(C)(C)SC2 | 1 (active)

Row | Compound | manual score
26 | COCC(=O)/C=C1\Sc2ccccc2N1C | 0
27 | CC(=O)Nc1ccc(NC(=O)CSc2nccn2Cc2ccccc2)cc1 | 0
28 | C=CCN(CC=C)S(=O)(=O)c1ccc(NC(=S)NC(=O)c2ccco2)cc1 | 0.5
29 | Oc1cccc(NC(=S)Nc2ccc(SC(F)F)cc2)c1 | 0
30 | CC(C)n1c(CCC(=O)O)ccc1-c1ccccc1 | 0
31 | S=C1Nc2ccccc2Sc2ccc(Cl)cc21 | 0
32 | S=C(Nc1ccccc1Oc1ccccc1)Nc1cccc(Cl)c1Cl | 1 (active)
33 | O=C(NC(Nc1nc2ccc([N+](=O)[O-])cc2s1)(C(F)(F)F)C(F)(F)F)c1ccccc1 | 1 (active)
34 | CCn1cc(C(=O)N2CC=C(c3ccccc3)CC2)c(=O)c2ccc(C)nc21 | -0.5
35 | c1ccc2c(NC3CCCC3)nnc(NC3CCCC3)c2c1 | 0
36 | COc1ccc(C2C(C(N)=O)=C(C)Nc3nc(-c4cccc(Cl)c4)nn32)cc1OC (stereo not drawn) | 0
37 | CCOC(=O)c1cnn2c1[nH]c(=O)c1ccccc12 | 1 (active)
38 | Clc1ccc(OCCn2ccnc2)c(Cl)c1 | 0
39 | O=C(NNC(=S)Nc1ccccc1)c1cccc(Br)c1 | 1 (active)
40 | CCOC(=O)CSc1nc2c(sc(=S)n2-c2ccccc2OC)c(=O)n1Cc1ccco1 | -0.5
41 | CCc1ccc2c(c1)C1(NN=C(c3ccc(C)cc3)S1)C(=O)N2 (stereo not drawn) | 0
42 | O=C(NC(=S)Nn1cnc2c(cnn2-c2ccccc2)c1=O)c1ccc(Oc2ccccc2)cc1 | 1 (active)
43 | C=CCN1C(=O)/C(=C2/Sc3ccccc3N2C)SC1=Nc1c(C)n[nH]c1C | 0
44 | CCn1c(O)c(N=NC(=O)CNc2cccc(C)c2)c2ccccc21 | 1 (active)
45 | CN1CCN(C(=O)c2sc(=S)n(-c3ccccc3)c2N)CC1 | 0
46 | COc1cc(NC(=O)CSCc2cnn(-c3ccccc3)c2-n2cccc2)cc(OC)c1 | 0
47 | O=C(O)c1cccc(Nc2nc(N3CCOCC3)nc(N3CCOCC3)n2)c1 | -1 (active)
48 | COc1ccc2c(c1)Sc1ccccc1N2CCN(C)C | 0
49 | COC(=O)CSc1nnc(SCc2ccc(OC)cc2)s1 | -0.5
50 | COc1cccc2[nH]c3c(N4CCCC(C)C4)ncnc3c12 (stereo not drawn) | 0

Row | Compound | manual score
51 | Fc1ccc(CSc2nc3ccccc3[nH]2)c2ccccc12 | 0
52 | COc1ccc(CCNC(=O)CSc2nnc(-c3ccc(F)cc3)c3ccccc23)cc1OC | -1 (active)
53 | Cc1ccc(NC(=S)N=Nc2c(O)n(C)c3ccc(S(=O)(=O)N4CCOCC4)cc23)cc1 | 1 (active)
54 | CCc1c(O)nc(SCC(=O)Nc2ccc(OC)cc2)n(C2CCCCC2)c1=O | 0
55 | COc1cc(OC)c(NC(=O)CCNC(=O)Cn2cnc3ccccc3c2=O)cc1Cl | 0
56 | O=S(=O)(Cc1ccccc1)N1CCc2ccccc21 | 3
57 | O=C(NNC(=O)c1sccc1-n1cccc1)c1ccc(Cl)cc1 | 1 (active)
58 | O=C(CN1C(=O)/C(=C/c2ccccc2F)Oc2ccccc21)N1CCN(c2ccccn2)CC1 | 0
59 | CCCCn1c(N)c(C(=S)NC(=O)CC(C)(C)C)c(=O)n(C)c1=O | 1 (active)
60 | S=C(NCc1ccco1)N/N=C/c1ccc(Cl)cc1 | 1 (active)
61 | C=C(C)CNC(=S)N/N=C1\CCCCc2ccccc21 | 0
62 | Cc1ccc(C(=O)NC(=S)Nc2ccccc2C(F)(F)F)cc1 | 1 (active)
63 | Cc1ccc(C(=O)NNC(=S)NC(=O)c2ccc(Cl)cc2)cc1 | 1 (active)
64 | Cc1cccc(OCc2nnc(SCC(=O)N3CCc4ccccc43)n2C)c1 | 0
65 | Cc1cc(C(=O)CSc2nnc(-c3ccncc3)n2-c2ccccc2)c(C)n1C | 0
66 | COc1ccc2cc(Br)ccc2c1CC(=O)NC1CC(C)(C)NC(C)(C)C1 | 0
67 | CC(c1ccc(Cl)cc1)n1c(-c2ccc3ccccc3n2)n[nH]c1=S (stereo not drawn) | 1 (active)
68 | CCc1cccc(NC(=O)NC2CCCCC2)c1 | -0.5
69 | Cc1cccc(N2C(=O)CS/C2=N\NC(=O)c2ccc(Cl)cc2)c1C | 1 (active)
70 | Cn1c(=O)c2c(nc3sccn32)n(C)c1=O | 0
71 | O=C1/C(=C/c2ccc(N3CCCC3)cc2)NC(=S)N1C1CC1 | 3
72 | COc1ccc(NC(=O)Nc2cc(C)ccc2OC)cc1 | 0
73 | CCOc1ccccc1NC(=O)CSc1nnc(-c2ccco2)n1Cc1ccco1 | -1 (active)
74 | CCCCCn1c(NCc2ccco2)nc2ccccc21 | 0
75 | CCC(C)NC(=O)CN1C(=O)CC(C)(C)S(=O)(=O)c2ccccc21 (stereo not drawn) | 0

Row | Compound | manual score
76 | CSC1=NSC2=NC(=O)/C(=C/c3coc4ccccc4c3=O)C(=N)N12 | 3
77 | CC(C)CN(C(=O)COC(=O)Cc1n[nH]c(=O)c2ccccc12)C1CCS(=O)(=O)C1 (stereo not drawn) | 0
78 | Cc1cccc(C)c1NC(=S)NC(=O)CCc1ccccc1 | 1 (active)
79 | CSc1cccc(NC(=O)CN(c2ccccc2)S(=O)(=O)N(C)C)c1 | 0
80 | O=C(NN=C1c2ccccc2-c2ccccc21)c1ccccc1Br | 1 (active)
81 | CCn1c(-c2ccc(-c3ccccc3)cc2)c[nH]c1=S | 0
82 | S=c1[nH]nc(-c2ccc(Br)o2)n1Cc1ccccc1 | 1 (active)
83 | CCOc1ccc(-c2nnc(NC(=O)c3ccc(OCC(C)C)c(OC)c3)o2)cc1 | 1 (active)
84 | Cn1c(NC(=O)Cc2ccc(F)cc2)cc(=O)n(C)c1=O | 0
85 | Cn1c(-c2sc3ccccc3c2Cl)n[nH]c1=S | 1 (active)
86 | N#CCCn1nc(-c2ccc(Cl)cc2)cc1Nc1ccccc1NC(=O)C(F)(F)F | 0
87 | O=C(NCc1ccccc1)c1ccc2c(=O)n(CCCN3CCCC3=O)c(=S)[nH]c2c1 | 0
88 | CC(C)CNC(=S)NC(=O)c1ccc(F)cc1 | 1 (active)
89 | CCOC(=O)Cn1c(=N)n(Cc2ccccc2F)c2ccccc21 | 0
90 | Clc1ccc(CSc2ncn(-c3ccccc3)n2)cc1 | 0
91 | CC(=O)Oc1ccc(N(C(C)=O)S(=O)(=O)c2cccs2)c2ccccc12 | 0
92 | O=C(N/N=C\c1ccc(Cl)s1)c1cccs1 | 1 (active)
93 | CC(C)COc1ccc(Cc2cnc(N)nc2N)cc1 | 0
94 | Cc1ccc(C)c(-n2nnnc2SCC(=O)Nc2cccc(-c3nnc4n3CCCCC4)c2)c1 | 3
95 | Cc1cccc(S(=O)(=O)NC(Cc2c[nH]c3ccccc23)C(=O)O)c1 (stereo not drawn) | 0
96 | CCN(CC)C(=S)SCC(=O)Nc1nc(=O)c2ccccc2s1 | 1 (active)
97 | Cc1cc(C)nc(Sc2ncnc3sc4c(c23)CCC4)n1 | 1 (active)
98 | CCN=c1scc(-c2ccco2)n1/N=C/c1ccc(O)cc1 | 0
